The campaign covered roughly 1,200 compounds. About 650 (54%) were called active. Inconclusive results (about 5%) are left out.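 Rule for the calls: active = signal-lowering curve whose fitted half-maximal concentration is at or below ten times the top valid dose tested; inconclusive = flat curve with 30 to 70% inhibition, or poor fit; inactive = signal increase, flat within 30%, or potency beyond limit.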 So high a share suggests a set chosen from earlier hits. These entries were drawn from the full list. Entries with a potency or affinity are not part of this list.
Assay: EBV LMP1 TES2 canonical NF-kB signalling blockers – cell-based, HEK293, luciferase, cherry-pick, dose response (AID 588343);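 note: 0% = median of neutral control wells and -100% = MG132 positive control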
Conditions: HEK293 LMP1 TES2 NF-kB luciferase reporter, 16 h; series mostly up to 35 µM; activity change, negative = inhibition: at the top concentration

Activity change, negative = inhibition, inactive:
COc1ccc(CN2C(=O)c3cccnc3C2Nc2cc(Cl)ccc2OC)cc1 (stereo unspecified) 7.84%
COc1ccc(-c2nc(C)ncc2-c2ccccc2)c(O)c1 14%
O=C(COC(=O)c1cc2ccccc2cc1O)NCc1ccccc1 2.44%
O=C(Nc1ccccn1)NC1CCCCC1 25.1%
Cc1ccc(NC(=O)NNS(=O)(=O)c2ccc(Br)cc2)cc1 -5.64%
CC1CN(c2cc(=O)n(-c3ccccc3)c(=O)[nH]2)CC(C)O1 (stereo unspecified) 9.32%
Cc1ccc(-n2nc(C(=O)NCc3ccc(C)o3)c3c4ccccc4n(C)c3c2=O)cc1 1.78%
Nc1nc(N)nc(-c2cc(Cl)ccc2Cl)n1 1.16%
COc1ccccc1NC(=O)Cn1nnc(-c2ccccc2NS(=O)(=O)c2ccccc2)n1 13.3%
CC1CCCN(C(=O)COC(=O)c2n[nH]c3ccccc23)C1 (stereo unspecified) -9.33%
COc1ccc(-c2[nH]ncc2/C=N\NS(=O)(=O)c2ccc(Cl)cc2)cc1 -21.3%
COc1ccc(S(=O)(=O)NCC(c2cccnc2)N2CCN(c3ccc(F)cc3)CC2)cc1C (stereo unspecified) -9.56%
CC1(C)CC(=O)C(CC2=C(O)CC(C)(C)CC2=O)=C(O)C1 -2.16%
CSc1ccccc1OCc1cc(C(=O)N2CCC[C@H]2C(N)=O)no1 -1.13%
COc1ccccc1OCc1ccc(C(=O)c2ccccc2)cc1 12.8%
Cc1ccc(C(=O)NCC(=O)N(C)Cc2cccc(F)c2)s1 -9.68%
CCCC(=O)C1=C(O)C(C(=O)OC)C(C)(C)CC1=Nc1ccncc1 (stereo unspecified) 19.9%
CSc1ccccc1NC(=O)CN1CCCCC1C (stereo unspecified) 13.4%
CCSc1nnc(NC(=O)CCn2c(=O)oc3ccccc32)s1 4.22%
O=C(CN1C(=O)c2ccccc2C1=O)NNC1=NS(=O)(=O)c2ccccc21 -3.6%
CCOc1cc(C(=O)OC(C)C(=O)Nc2ncc(Cl)cc2Cl)ccc1OCC(=O)N1CCOCC1 (stereo unspecified) 8.92%
Cc1onc(-c2c(Cl)cccc2Cl)c1C(=O)N[C@@H]1C(=O)N2[C@@H]1SC(C)(C)[C@@H]2C(=O)O -8.5%
COc1ccccc1N1CCN(CCCNC(=O)C2CCCN(c3ncnc4c3nc3n4CCCCC3)C2)CC1 (stereo unspecified) 0.249%
C=CCN1CCN(C(CC(C)C)c2nnnn2CCOC)CC1 (stereo unspecified) -11.1%
Cn1c(CC(=O)Nc2ccc(F)cc2)nnc1SCC(=O)Nc1nncs1 10.7%
O=C(Cn1nc(C(F)(F)F)c2c1CCC2)NC1CCCCC1 -2.62%
O=C(CCCN1C(=O)[C@H]2CC=CC[C@H]2C1=O)NCc1nc(-c2ccc(Cl)cc2)no1 -18.8%
O=C(O)CCc1nc(-c2ccc(Cl)cc2)no1 4.11%
Cc1ccccc1NC(=O)CN1C(=O)S/C(=C\c2cccn2-c2cccc(C(=O)O)c2)C1=O -6.82%
COc1ccc(NC(=O)CCS(=O)(=O)c2ccc3c(c2)CCN3C(C)=O)cc1 -5.97%
COc1ccc(N2C(=O)C(=O)/C(=C(/O)c3ccc(C)cc3)C2c2cccnc2)cc1 (stereo unspecified) 15.4%
COC(=O)c1ccc(COc2ccccc2/C=C/C(=O)c2ccc(OCC(=O)O)cc2)cc1 28.1%
CC(=O)Nc1ccc(OCCCNC(=O)c2c(-c3ccccc3)noc2C)cc1 -11.5%
Cc1ccc(C)c(S(=O)(=O)N2CCN(CC(=O)N3CCc4ccccc4C3)CC2)c1 -3.25%
CCc1c(C)nc2cc(-c3ccc(OC)c(OC)c3)nn2c1NCC1CC1 -3.66%
NC(=O)C1(Nc2ccc([N+](=O)[O-])cc2)CCCC1 34.6%
CCN(CC)Cc1cc(Nc2ccnc3cc(Cl)ccc23)ccc1O 101%
O=C1CCC(C(=O)N2CCCCCC2)CN1CCc1ccc(Cl)cc1 (stereo unspecified) 16.5%
O=C(C1CCCCC1)N1CCN(c2ncccn2)CC1 3.25%
CCCCCC(=O)N1CCN(c2ccc(C(C)=O)cc2F)CC1 -3.82%
COc1ccc(OC)c2[nH]c(=O)c(CCNC(=O)c3ccc(S(=O)(=O)N(C)C)cc3)cc12 -1.61%
O=C(c1sc2cc([N+](=O)[O-])ccc2c1Cl)N1CCOCC1 -5.85%
COc1ccc(-c2cn3nc4c(nc3n2)CCCC4)cc1 16.5%
CC(C)(C)c1cc(C(=O)NNC(=O)Nc2cccc(Cl)c2)n(Cc2ccccc2)n1 -29.9%
O=C(CCC(=O)NNC(=O)Nc1cccc(Cl)c1)NCc1ccccc1 5.6%
O=C(O)c1cccc(NC(=O)c2cn(-c3ccccc3)nc2-c2ccc(F)cc2)c1 -4.64%
COc1cccc(CC(=O)NNC(=O)c2ccc3c(c2)OCO3)c1 28.4%
CC(CN1CCCCC1)OC(=O)c1ccc2c(c1)OCO2 (stereo unspecified) 11.2%
COC(=O)C1=C(C)N(CCCC(=O)O)C(=O)NC1c1cccc(Cl)c1Cl (stereo unspecified) 10.5%
Cn1cc(SCC(=O)NCC2CCCO2)c2ccccc21 (stereo unspecified) 2.79%
COc1ccc(CN(C(=O)c2nsc(Cl)c2Cl)C(C(=O)NC2CCCC2)c2ccc(C)cc2)cc1 (stereo unspecified) -2.71%
CCc1nnc(NC(=O)c2ccc(S(=O)(=O)N3CCOCC3)cc2)s1 0.338%
CN(Cc1ccc(F)cc1)C(=O)CN1CCN(S(=O)(=O)c2ccc3c(c2)OCCCO3)CC1 -8.59%
Cc1c(C=O)c2ccccn2c1C(=O)c1ccccc1Cl -10.8%
COc1cc(/C=N/NC(=O)c2cccc(S(=O)(=O)N3CCOCC3)c2)cc(OC)c1O 0.063%
Cc1ccc(S(=O)(=O)N2CCCCC2)cc1NC(=O)CNc1ccccc1N1CCCC1=O 20%
CC(=O)c1ccccc1OCC(=O)Nc1cccc(S(=O)(=O)N2CCCC2)c1 27.2%
Cc1ccc(-c2nnn(CC(=O)N(Cc3ccco3)C(C(=O)NC(C)(C)C)c3ccncc3)n2)o1 (stereo unspecified) 0.887%
COc1ccc(/C=N/NC(=O)COc2ccccc2-c2ccccc2)cc1 -5.95%
CCOC(=O)Cc1csc(N/N=C\c2ccc(N(C)C)cc2)n1 -10.4%
COc1ccccc1C(=O)NC(=O)CSc1nnc(N)s1 3.08%
Cc1ccc(N(Cc2cc3ccccc3[nH]c2=O)C(=O)c2ccco2)c(C)c1 7.13%
COc1ccc(N2CCN(CCNC(=O)CCCn3c(=O)[nH]c4cc(Cl)ccc4c3=O)CC2)cc1 5.67%
Cc1ccc(CN2C(=O)CCC2C(=O)NCCCN2CCC(C)CC2)cc1 (stereo unspecified) -7.63%
COc1ccc(-c2nc(CS(=O)CC(=O)NCc3ccc(Cl)cc3)c(C)o2)cc1 (stereo unspecified) 12.4%
CC1CC(C)CN(S(=O)(=O)c2ccc(NC(=O)CCN3C(=O)C4CC=CCC4C3=O)cc2)C1 (stereo unspecified) -5.72%

Source: PubChem BioAssay AID588343 (Broad Institute, 2011)
